In all, about 1,200 compounds went through this assay and about 30 (2%) were called active. A call without a number means that no potency is given here. About 23% were inconclusive and are not listed. The call rests on the fitted dose curve; in most records, active means well fitted inhibition curve with a large enough effect; inconclusive means small, poorly fitted or top-dose-only effect; inactive means flat fitted curve, though single readings scatter. The full list was thinned out, with actives kept by preference.
molecular target: Single-stranded DNA cytosine deaminase (Homo sapiens) (UniProt Q9GZX7); assay: Confirmatory qHTS assay for inhibitors of Activation Induced Cytidine Deaminase (AID): AID signals; conditions: recombinant AID, FRET deamination/UDG coupled fluorescence, 4 h; series mostly up to 115 µM
Sequence (Q9GZX7 whole entry, looked up): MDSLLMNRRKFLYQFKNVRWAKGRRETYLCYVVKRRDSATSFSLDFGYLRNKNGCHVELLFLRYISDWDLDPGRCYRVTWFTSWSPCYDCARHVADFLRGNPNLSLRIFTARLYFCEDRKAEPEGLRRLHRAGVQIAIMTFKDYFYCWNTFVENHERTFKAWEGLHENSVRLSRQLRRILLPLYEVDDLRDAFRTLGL
Outline: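 Read 1 (AID) was measured at 540 ex/590 em after a 30 min NaOH step. The reaction was AID (1 uM, 4/3x stock) with UDG, compound at final 7.32 nM - 114 uM for 10 min, then DJC20/DJC23 substrate for 4 hr at room temperature. A UDG read at 560/665 serves as counterscreen.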
Potency means the concentration at half of the fitted maximal effect.

| Structure (SMILES) | Potency |
| --- | --- |
| CC1CCCN(C(=O)c2ccc(CSc3nc4ccncc4n3Cc3ccccc3)cc2)C1 (stereo not given) | inactive |
| Cc1ccc(C(=O)Nc2ccccc2C(=O)O)cc1S(=O)(=O)N1CCCCCC1 | inactive |
| Cc1ccc(C(=O)Nc2ccc(S(=O)(=O)O)c3cc(S(=O)(=O)O)cc(S(=O)(=O)O)c23)cc1NC(=O)c1cccc(NC(=O)Nc2cccc(C(=O)Nc3cc(C(=O)Nc4ccc(S(=O)(=O)O)c5cc(S(=O)(=O)O)cc(S(=O)(=O)O)c45)ccc3C)c2)c1 | 1.12 µM (active) |
| Cc1ccccc1C(=O)Nc1sc2c(c1C(=O)O)CCC(C(C)(C)C)C2 (stereo not given) | inactive |
| CCOC(=O)C1=C(CN2CCN(c3ccccc3F)CC2)NC(=O)NC1c1ccc(Cl)cc1 (stereo not given) | inactive |
| Cc1ccc(-c2sc(C(=O)Nc3ccc(Br)cc3)cc2CC(=O)O)cc1 | inactive |
| COc1ccc(-c2nc3c(c(SCC(=O)Nc4ccc(C(=O)O)cc4)n2)Cc2ccccc2O3)cc1 | inactive |
| Cc1ccc(-c2nc(NC(=O)CSc3cc(C)c4ccccc4n3)ns2)cc1 | 28.2 µM (active) |
| CCCN(CCC)CCCNC(=O)c1cc2c(-c3ccc(Cl)cc3)nn(C)c2s1 | inactive |
| CCN(C(=O)CSc1nc(-c2ccccc2)no1)c1cccc(C)c1 | inactive |
| Cc1cc(OCCCSc2nc(-c3ccc(C(C)(C)C)cc3)nc3cc(=O)[nH]n23)ccc1Cl | 31.6 µM (active) |
| Cc1ccccc1Nc1c(-c2ccc(N3CCOCC3)cc2)nc2ccccn12 | inactive |
| COc1ccccc1C(=O)Oc1c(Sc2ccccc2)c(C)nn1-c1ccccc1 | inactive |
| CCN(CC)C(=O)CSc1nc(-c2ccccc2F)nc2c1Cc1c(CO)cnc(C)c1O2 | inactive |
| Cc1nn2c(=O)cc(COC(=O)c3ccc(NC(=O)C4CCCCC4)cc3)nc2s1 | inactive |
| COc1cc(Cl)c(C)cc1NC(=O)CSc1ncc(S(=O)(=O)c2ccc(C(C)(C)C)cc2)c(=O)[nH]1 | inactive |
| CCCCSCCCNC(=O)c1cn(CC)c2ccc(S(=O)(=O)N(C)C3CCCCC3)cc2c1=O | inactive |
| CCc1nc2ccc(C(=O)N3CCN(c4ccc(Cl)cc4)CC3)cc2nc1CC | inactive |
| CCOC(=O)c1ccc(-n2c(N)c(C(=O)OC)c3nc4ccccc4nc32)cc1 | 25.1 µM (active) |
| Cc1ccc(Cn2cc(S(=O)(=O)c3ccc(C)cc3)c(=O)c3cc(F)c(N4CCCC4)cc32)cc1 | inactive |
| COc1ccc(-n2cc(-c3ccccc3)c3c(NC4CCCC4)ncnc32)cc1 | inactive |
| COc1ccc(CCNC(=O)c2c[nH]n3c(=O)c(Cc4ccccc4Cl)c(C)nc23)cc1OC | inactive |
| CCOc1ccc(CNCc2c(C(=O)O)n(Cc3ccccc3F)c3cc(OC)ccc23)cc1 | inactive |
| O=C(CSC1=Nc2ccccc2N=C(c2ccc(F)cc2)C1)Nc1cccc(C(F)(F)F)c1 | inactive |
| Cc1cccc(NC(=O)CCn2nc(-c3ccccc3)c3ccccc3c2=O)c1 | inactive |

| Structure (SMILES) | Potency |
| --- | --- |
| COc1cccc(-n2c(-c3cccc(F)c3)nc3c(cnn3-c3ccc(C)cc3)c2=O)c1 | inactive |
| CCCCN(CC)CCCNC(=O)c1cn(CC)c2ccc(S(=O)(=O)N3CCc4ccccc4C3)cc2c1=O | inactive |
| CCCCn1c(CNC(=O)C23CC4CC(CC(C4)C2)C3)nnc1SCC(=O)Nc1ccc(C)cc1 | inactive |
| CC(C)c1ccc(NC(=O)c2ccc3c(O)c(S(=O)(=O)c4ccccc4)c(=O)[nH]c3c2)cc1 | 31.6 µM (active) |
| COc1ccc(-c2coc3c2c(C)cc2oc(=O)c(CC(=O)O)c(C)c23)cc1 | 50.1 µM (active) |
| CCOC(=O)c1ccc(N2C(=O)c3[nH]nc(-c4ccccc4)c3C2c2ccc(CC)cc2)cc1 (stereo not given) | inactive |
| COc1ccc(C)cc1NC(=O)c1c(C)oc2ncn(CC(C)C)c(=O)c12 | inactive |
| CCOC(=O)c1ccc(NC(=O)CC2Nc3cccc4cccc(c34)NC2=O)cc1 (stereo not given) | inactive |
| COc1ccc(CN(Cc2ccco2)C(=O)COc2ccc(Cl)cc2C)cc1 | inactive |
| COC(=O)c1cc(Cl)ccc1NC(=O)CSc1ncc(S(=O)(=O)c2ccc(Br)cc2)c(=O)[nH]1 | inactive |
| COc1ccccc1N1CCN(C(=O)c2cc3ccc4ccc(C)[nH]c4c3n2)CC1 | inactive |
| CCOc1ccc(NC(=O)CN(C)S(=O)(=O)c2ccc3c(c2)c(=O)n(C)c(=O)n3C)cc1 | inactive |
| Cc1cccc(N2CCN(C(=O)Cn3ncc4c3-c3cc(C)ccc3OC4)CC2C)c1 (stereo not given) | inactive |
| Cc1cccc(CSc2ccc3nnc(CCNS(=O)(=O)c4ccccc4)n3n2)c1 | inactive |
| Cc1cccc(-c2nc(CCNC(=O)COc3ccccc3)cs2)c1 | inactive |
| Cc1oc(-c2cccc(Br)c2)nc1Cn1c(SCc2cccc(F)c2)nc2cccnc21 | inactive |
| Cc1ccccc1NC(=O)c1ccc(N(Cc2ccccc2)S(C)(=O)=O)cc1 | inactive |
| CCc1ccc(CN(Cc2ccco2)c2cnc(S(C)(=O)=O)nc2C(=O)Nc2ccc(C)c(Cl)c2)cc1 | inactive |
| CCC(=O)Oc1c(Sc2ccc(Cl)cc2)c(C)nn1-c1ccccc1 | inactive |
| CCc1ccc(CNC(=O)c2ccc(CSc3nc4ccncc4n3Cc3ccccc3)cc2)cc1 | inactive |
| COc1ccc(-c2nc(CSCC(=O)N3CCN(c4cccc(C)c4C)CC3)c(C)o2)cc1OC | inactive |
| CCN(CC)CCNC(=O)c1ccc2c(=O)n3nc(Nc4cccc(Cl)c4C)sc3nc2c1 | 50.1 µM (active) |
| COc1cccc(Nc2cc(-c3ccccc3)nc(C)n2)c1 | inactive |
| CCn1nc(C)c2c(-c3ccccc3)cc(=O)n(C(C)C(=O)NCc3ccccc3OC)c21 (stereo not given) | inactive |
| COc1ccc(C(C)=O)cc1CSc1nc(NCCc2ccccc2)c2ccccc2n1 | inactive |

From PubChem BioAssay AID1347434 (National Center for Advancing Translational Sciences (NCATS), 2020)
